Screen size: about 87,000 compounds; about 360 (0.41%) were called active. No stated cut-off is given here; in the data, active means cytotoxicity above about 50%; inactive means the rest. What follows is part of a selection rich in actives, with near analogues and random picks from the rest.

Drawing on PubChem BioAssay AID620 (Sanford-Burnham Center for Chemical Genomics, 2007), this text covers cytotoxicity for 97 compounds.

This assay can be described thus: cytotoxicity in HT1080 fibrosarcoma cells, cell-based, fluorescence readout (AID 620).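 Further: cells exposed to compound overnight then 4 h with Alamar Blue; 0% = vehicle DMSO and 100% = killing control.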 To be noted: HT1080 viability, at 10 µM, hits give high values.
On to `Cc1nn2c(-c3ccc(Cl)cc3Cl)nnc2s1`, for which the cytotoxicity was 7.1% (inactive).
As to `COc1ccc(C(=O)c2ccc(OC)c(N)c2)cc1N`, the cytotoxicity was 53.8% (active).
With `COc1ccc(C2=NOC(C(=O)NCc3ccco3)C2)cc1` (configuration not stated) the figure was 6% (inactive).
Next, `COCCCNC(=O)CCCC(=O)NCCCOC`: -2.4% (inactive); `COc1ccc(NC(=O)Cn2nnc(-c3ccccc3NC(=O)c3cccs3)n2)cc1`: -14.1% (inactive); `CCOC(=O)C(C)Oc1cccc2c(=O)n(CC(=O)NCc3ccco3)ccc12` (configuration not stated): 65.3% (active).
Next, `O=C(Nc1ccc2c(c1)OCO2)OCc1ccccc1`: 13.2% (inactive).
For the compound `O=C(Nc1ccc(N2CCOCC2)cc1)c1cc2ccccc2o1`, the cytotoxicity is 1.6% (inactive).
With `CN1/C(=C\C(=O)C(F)F)C(C)(C)c2ccccc21` the figure was -3.2% (inactive); with `CN1Cc2cc(C(=O)c3ccccc3O)cnc2NC1=O`, -10.1% (inactive).
With `CC(=O)OC(C(=O)NC1CCCCC1)c1ccc(C#N)cc1` (configuration not stated) the figure was -3.2% (inactive).
Next, `CCOc1ccc(Nc2cc(C)nc(-n3nc(C)cc3C)n2)cc1`: 50.6% (active); `O=C(OCC#CCSc1nnc(-c2ccc([N+](=O)[O-])cc2)o1)c1cccs1`: -10.8% (inactive).
For the compound `COc1ccc(CCN/C=C2/CC(=O)NC2=O)cc1OC`, the cytotoxicity was 0.2% (inactive).
With `CC(=O)N=c1sc2ccccc2n1C` the figure was -2.3% (inactive); with `COc1ccc2c(Cl)c(-c3nnc4n3CCCCC4)sc2c1`, -8.8% (inactive).
Take `CN(C)c1ccc(C(=O)c2ccc(N(C)C)c3ccccc23)cc1`: the cytotoxicity is 69.6% (active).
With `O=C(Cc1ccc(Br)cc1)OCC(=O)c1ccc2c(c1)OCCO2` the figure was -6.8% (inactive).
With `CC(C)C[C@H](NC(=O)N1CCN(c2ccccc2)CC1)C(=O)O` the figure was 6.2% (inactive); with `Cc1cc(NC(=O)COC(=O)c2ccc(S(=O)(=O)N3CCCc4ccccc43)cc2)no1`, 52.4% (active); with `COc1ccc(Nc2cc(C)nc(-n3nc(C)cc3C)n2)cc1`, 65.9% (active).
Consider `O=C(COc1cccc2ccccc12)N1CCN(c2ccccn2)CC1`, for which the cytotoxicity is -9% (inactive).
Regarding `COc1ccc(OCCSc2nnc3sc4ccccc4n23)cc1`, the cytotoxicity was -2.4% (inactive).
With `Cn1cc(/C=N/n2cnc3sc4c(c3c2=O)CCCC4)c2ccccc21` the figure was -0.6% (inactive); with `O=C(O)C1CC=C(Cl)CC1C(=O)NCC1OCCc2ccccc21` (configuration not stated), 22.3% (inactive).
With `COc1ccc2nc(NC(=O)c3cc(C)oc3C)sc2c1` the figure was -5.9% (inactive); with `O=C(Nc1ccc(N2CCN(C(=O)c3ccco3)CC2)c(Cl)c1)c1cc2ccccc2o1`, 81.6% (active).
Next, `O=C1c2ccccc2C(=O)c2c1oc(C(F)(F)F)c2C(=O)c1ccccc1`: -1.6% (inactive); `COc1ccc(NC(=O)c2ccco2)c(NC(=O)Cc2cccs2)c1`: -0.8% (inactive).
Regarding `Cc1nc2ccc(NC(=O)c3ccc(Cl)c(NC(=O)c4cccs4)c3)cc2s1`, the cytotoxicity is 3.4% (inactive).
Next, `O=C(Nc1ccc(N2CCN(C(=O)c3ccc(Cl)cc3)CC2)cc1)c1cc2ccccc2o1`: 7% (inactive); `COc1ccccc1/C=N/n1c(C)nnc1-n1nc(C)cc1C`: 9.8% (inactive); `C=CC1C(N2CCOCC2)C(C)(C)S1(=O)=O` (configuration not stated): 0.5% (inactive).
As for `CSc1nc2ccccc2n1C(=O)Oc1ccccc1`, the cytotoxicity was 13.7% (inactive).
Next, `O=C(c1ccco1)N1CCCC(c2nc(-c3ccc(S(=O)(=O)NCc4ccccc4)cc3)no2)C1` (configuration not stated): -1.4% (inactive); `CCC(=O)Nc1ccc(OC)cc1OC`: -3.2% (inactive).
In the case of `Brc1ccc(-c2cn3c(n2)CCc2ccc4cccnc4c2-3)cc1`, the cytotoxicity was 53.1% (active).
With `COc1ccc(-n2nnnc2-c2cccc(OC)c2)cc1` the figure was 48.1% (inactive).
Take `Cc1[nH]nc(SCC(=O)N2CCC(C)CC2)c1[N+](=O)[O-]`: the cytotoxicity was 0.7% (inactive).
With `CC(C)OC(=O)c1cccnc1SCc1cc(=O)n2ccccc2n1`, the cytotoxicity is -0.4% (inactive).
With `Cc1ccc(C(=O)N2CCN(c3cccc(Cl)c3)CC2)cc1C` the figure was -5.4% (inactive); with `Oc1c(CN2CCOCC2)cc(COCc2ccccc2)c2cccnc12`, 20.5% (inactive).
Next, `COC(=O)c1cc2ccsc2n1CC(=O)N(C)c1ccccc1`: -3.5% (inactive).
With `COc1ccccc1NC(=O)N(Cc1ccco1)Cc1cc2ccc(C)c(C)c2[nH]c1=O` the figure was 58.4% (active).
Consider `O=C(Nc1nnc(C(F)(F)F)s1)c1cccnc1`, for which the cytotoxicity is 24% (inactive).
Take `COC(=O)c1cc2ccsc2n1Cc1cc(=O)n2ccccc2n1`: the cytotoxicity was 60.2% (active).
Next, `COc1cccc(C2CC(=O)Nc3cc4c(cc32)OCCO4)c1OC(C)C` (configuration not stated): 0.6% (inactive).
As for `COc1ccccc1-c1nnc2sc(-c3ccc(N(C)C)cc3)nn12`, the cytotoxicity was 33.1% (inactive).
Next, `COC(F)(C(=O)Nc1ccc2c(c1)C(=O)NC2=O)C(F)(F)F` (configuration not stated): 0.1% (inactive); `CCn1c(=O)n(CC)c2cc(S(=O)(=O)N3CCC(c4ccccc4)CC3)ccc21`: -6.5% (inactive); `CCOC(=O)c1c(NC(=O)CSc2nnc(-c3ccccc3C)n2C)sc(C(C)=O)c1C`: -23.9% (inactive).
`Cc1ccc(NCC(=O)N/N=C\C(Br)=C\c2ccccc2)cc1`: the cytotoxicity was 8.3% (inactive).
Next, `COc1ccc(NC(=O)Cn2nnc(C(=O)NCc3ccco3)c2N)c(OC)c1`: -0.4% (inactive); `COc1ccc(C2=NOC(C(=O)NC(C)C)C2)cc1` (configuration not stated): -5.6% (inactive).
Turning to `CN(C)CCCN1c2ccccc2Sc2ccccc21`, the cytotoxicity was 15.9% (inactive).
Next, `Cc1cnc(C(=O)Nc2ccc(F)cc2)cn1`: -11.7% (inactive); `N#CC1=C2C=CC=CN2CC1=O`: -0.7% (inactive); `COc1ccc(C2CC(=O)c3cnc(N4CCN(Cc5ccccc5)CC4)nc3C2)cc1` (configuration not stated): 22.6% (inactive).
With `CCNc1ccc(S(=O)(=O)C(F)(F)F)cc1NC(=O)C12CCC(CC1)C2` the figure was 0.9% (inactive).
With `O=C(CCCN1C(=O)c2ccccc2C1=O)Nc1ccc(S(=O)(=O)N2CCOCC2)cc1` the figure was 14.1% (inactive); with `O=C(OCn1ncc(Br)c(Br)c1=O)c1c(F)cccc1F`, 100% (active).
Consider `Brc1ccc(-c2nnc3n2-c2ccccc2CC3)cc1`, for which the cytotoxicity was 2% (inactive).
As to `COc1ccc(NC(=O)CCN2CCCCC2)cc1`, the cytotoxicity is 9% (inactive).
Consider `O=C(CCl)Nc1cccc(-c2cnc3ccccc3n2)c1`, for which the cytotoxicity was 98.8% (active).
With `CN1CCC(N(C)C(=O)c2ccccc2Nc2ccc(SC(F)F)cc2)CC1` the figure was 5.3% (inactive); with `O=C(Nc1cccc(Cl)c1)N(CCN1CCOCC1)Cc1cccc(Cl)c1`, 24% (inactive); with `c1ccc(-c2nc3ccccc3nc2N2CCOCC2)cc1`, 19.1% (inactive).
Take `Cc1nn(Cc2ccc(F)cc2)c(C)c1NC(=O)c1cnn2c1NC(c1cccs1)CC2C(F)(F)F` (configuration not stated): the cytotoxicity was 11% (inactive).
Next, `CC(=O)c1ccc(OC(C)C)c(CN2CCCCC2)c1`: 1.8% (inactive); `C=CS(=O)(=O)c1ccc(Oc2ccc(S(=O)(=O)C=C)cc2)cc1`: 76.4% (active); `CNC(=O)CN1C(=O)CSc2ncccc21`: -11.8% (inactive).
For `CCOc1ccc(CSC2=NCCN2)cc1Cl`, the cytotoxicity is 12.8% (inactive).
With `COc1ccc(CC(=O)c2ccccc2C(=O)O)cc1` the figure was -0.2% (inactive); with `Cn1cnnc1SCC(=O)Nc1ccccc1`, 5.5% (inactive); with `Cc1nnc(SCC(=O)Nc2ccc3c(c2)OCO3)o1`, 12.7% (inactive).
Turning to `Cc1ccc(-c2noc(CCC(=O)NCc3ccco3)n2)cc1`, the cytotoxicity is 64% (active).
Next, `CCc1nc2c(sc3nc4c(cc32)COC(C)(C)C4)c(=O)n1Cc1ccco1`: 1.2% (inactive); `COCc1cc(C)nc(SCC(=O)Nc2cccc(C)c2C)c1C#N`: -2% (inactive); `CC(C)Nc1oc(Cc2cccc3ccccc23)nc1C#N`: 4.7% (inactive).
For the compound `Brc1ccc(-c2cn3cccnc3n2)cc1`, the cytotoxicity is 9.4% (inactive).
In the case of `CCN(CC)c1nc(N)nc(NS(=O)(=O)c2ccc(Cl)cc2)n1`, the cytotoxicity is 51.4% (active).
Next, `O=C(OCn1ncc(Br)c(Br)c1=O)c1ccc(F)cc1`: 95.8% (active).
On to `O=C(CN1CCc2ccccc2C1)Nc1ccccc1N1CCCCCC1`, for which the cytotoxicity is -18.8% (inactive).
Regarding `NS(=O)(=O)c1ccc(CCNc2nc(CN3CCCCC3)nc3sc4c(c23)CCC4)cc1`, the cytotoxicity was 28.3% (inactive).
Next, `CCCCn1c(SCC(=O)N2CCC(C)CC2)nc2cc(S(N)(=O)=O)ccc21`: 27.9% (inactive); `COc1ccc(OCCCC(=O)Nc2nncs2)cc1`: 8.3% (inactive); `CCCN(C(=O)Cn1ncc2c(=O)oc3ccccc3c21)c1cccc(C)c1`: -2.3% (inactive).
Regarding `COc1ccc(-n2nnnc2S(=O)(=O)CC(=O)N2CCCCC2)cc1`, the cytotoxicity is 54.3% (active).
With `CCCOc1ccccc1C1CC(=O)Nc2cc3c(cc21)OCCO3` (configuration not stated) the figure was 58.6% (active); with `O=S(=O)(c1ccccc1)N1c2cc(Cl)ccc2Oc2nc3ccccc3nc21`, -4.7% (inactive).
Next, `O=C(O)c1cccc(CN2C(=O)CSC2=O)c1`: 3.1% (inactive); `CCCNC(=O)C1CN(S(=O)(=O)c2ccccc2)CCN1S(=O)(=O)c1ccccc1` (configuration not stated): 3.1% (inactive); `Cc1cccc(NS(=O)(=O)c2cccc3cccnc23)n1`: 9% (inactive).
As to `CCOC(=O)CNc1c(-c2ccccc2)nc2ccc(Cl)cn12`, the cytotoxicity is 24.2% (inactive).
Next, `CCOC(=O)c1[nH]c(C)c(C(=O)Nc2ccc(F)cc2)c1C`: -9.3% (inactive); `Nc1ccc(Br)c2c1C(=O)c1ccccc1C2=O`: -18.1% (inactive); `CCOc1ccccc1OCCCC(=O)Nc1ccc(OC)nc1`: 2.4% (inactive).
